Results from PubChem BioAssay (Tox21).
Inconclusive results are not listed. Where a call stands in place of a potency, no number is given. The source made the active and inactive calls. The call rests on the fitted dose curve; in most records, active means well fitted activation curve with a large enough effect in the repeat runs; inconclusive means weak or mixed curves; inactive means flat fitted curve, though single readings scatter.

Assay: A CellTox Green Cytotoxicity Assay to monitor cytotoxicity in HepG2 cells - 8 hour (AID 1224890); further: nearly all actives have a fitted effect of over 45% in size
Conditions: CellTox Green fluorescence; series mostly up to 76.8 µM
Source text: National Center for Advancing Translational Sciences [NCATS]
NIH Chemical Genomics Center [NCGC]
U.S. Environmental Protection Agency [EPA]
National Institutes of Environmental Health Sciences [NIEHS]
National Toxicology Program [NTP]
Cell-based models are critical for drug discovery. Determining the natural cytotoxic effects resulting from test compounds is an essential research activity. A CellTox Green Cytotoxicity Assay to monitor cytotoxicity in real time of continues cell culture during 40 hours of the compound treatment was used to screen Tox21 10K library compounds in HepG2 cells. CellTox Green Cytotoxicity Assay is a nonlytic, homogeneous, biofluorescent method to measure cytotoxicity in cell culture after experimental manipulation. The assay system uses a proprietary asymmetric cyanine dye that is excluded from viable cells but preferentially stains the dead cell's DNA. […] Viable cells produce no appreciable increases in fluorescence. Therefore, the fluorescence signal produced by the binding interaction with dead cell DNA is proportional to cytotoxicity.
The mixture of HepG2 cell suspension and reagents were dispensed at 600cells/6 ul/well in 1536-well tissue culture treated black solid bottom plates using a Multidrop dispenser. After the assay plates were incubated at a 37 C/5% CO2 incubator for 5 hours, 23 nL of compounds dissolved in DMSO, positive and negative controls was transferred to the assay plate by a pintool work station. The plates were incubated at 37 C for 40 hours. The fluorescence intensity were measured at 0h, 8h, 16h, 24h, 32h and 40h time points using ViewLux plate reader during compound treatment.

Row | Structure (SMILES) | Potency
1 | O=C(O)Cc1sc(-c2ccccc2)nc1-c1ccc(Cl)cc1 | inactive
2 | CCN(CC)CCOc1ccc2c(c1)C(=O)c1cc(OCCN(CC)CC)ccc1-2 | inactive
3 | CCOc1ccc(NC(=O)CC(C)=O)cc1 | inactive
4 | Cc1cc(C)c(S(=O)(=O)O)cc1N=Nc1cc(S(=O)(=O)O)c2ccccc2c1O | inactive
5 | FC(F)(F)C(F)(F)C(F)(F)C(F)(F)C(F)(F)C(F)(F)CCI | inactive
6 | CCOc1cc(OCC)c(C(=O)CCC(=O)O)cc1OCC | inactive
7 | O=[N+]([O-])c1cccc(Cl)c1Cl | inactive
8 | O=C1CCCCCO1 | inactive
9 | CC(CN)CCCN (stereo not given) | inactive
10 | CCCCCCCCCCCCCCCC(=O)OC/C=C(C)/C=C/C=C(C)/C=C/C1=C(C)CCCC1(C)C | inactive
11 | Cc1c(Cn2ccnc2)c2ccccc2n1CCC(=O)O | inactive
12 | CC(=O)[C@@]1(O)CC[C@H]2[C@@H]3C[C@H](C)C4=CC(=O)CC[C@]4(C)[C@H]3CC[C@@]21C | inactive
13 | N[C@H]1C(O)O[C@H](CO)[C@H](O)[C@@H]1O (stereo not given in full) | inactive
14 | CC(C)(Oc1ccc(Cl)cc1)C(=O)OCCCOC(=O)C(C)(C)Oc1ccc(Cl)cc1 | inactive
15 | CCCCCC(CO)CCC (stereo not given) | inactive
16 | Oc1ccc(Sc2ccc(O)cc2)cc1 | inactive
17 | NC(N)=N/N=C/c1c(Cl)cccc1Cl | inactive
18 | CCOC(=O)CC(=O)c1cc(F)c(Cl)nc1Cl | inactive
19 | CCN(CC)C(C)CN1c2ccccc2Sc2ccccc21 (stereo not given) | inactive
20 | CC1=CCC(C(C)C)C=C1 (stereo not given) | inactive

Row | Structure (SMILES) | Potency
21 | O=C(O)c1cn(C2CC2)c2cc(Cl)c(F)cc2c1=O | inactive
22 | C=CC[N+]1([C@H]2C[C@H]3[C@@H]4CC[C@H]5C[C@H](OC(C)=O)[C@@H](N6CCCCC6)C[C@]5(C)[C@H]4CC[C@]3(C)[C@H]2OC(=O)CC)CCCCC1 | inactive
23 | O=C(c1ccccc1)c1ccc2n1CCC2C(=O)O (stereo not given) | inactive
24 | NC1CCN(c2nc3c(cc2F)c(=O)c(C(=O)O)cn3-c2ccc(F)cc2F)C1 (stereo not given) | inactive
25 | CC(O)C1CCCCC1 (stereo not given) | inactive
26 | C=CC(=O)OCCOC(=O)CCC(=O)O | inactive
27 | CCCCCCCCCCCCCCC1CO1 (stereo not given) | inactive
28 | NCc1ccccc1 | inactive
29 | CC(C)c1ccccc1C(C)C | inactive
30 | Oc1ccc(Cc2ccccc2)cc1 | inactive
31 | CCCCOc1ccc(CC(=O)NO)cc1 | inactive
32 | CCCCOC(=O)/C=C\C(=O)OCCCC | inactive
33 | CCC(C)N(C)C(=O)c1cc2ccccc2c(-c2ccccc2Cl)n1 (stereo not given) | inactive
34 | Nc1nc(CC(=O)O)cs1 | inactive
35 | CCc1nn(C2CCCCC2)c2cc(C3(C#N)CCC(C(=O)O)CC3)ccc12 (stereo not given) | inactive
36 | CCCc1ccccc1 | inactive
37 | CCCCCCCC/C=C\CCCCCCCC(N)=O | inactive
38 | C1CCC2OC2C1 (stereo not given) | inactive
39 | Nc1ccc(C(=O)N2CC3CC(CN(Cc4ccccc4)C3)C2)cc1 | inactive
40 | Cc1ccccn1 | inactive
